Measured values as given in the supplement of paper PMC6555819.

What follows are sequences tested on PPARg DBDmut IVT, anti-PPARg (DBD mutation: PPARg1 K132A/R137A, NR concentration 270 nM) (assay: PBM binding z-score (relative to random genomic background probes); higher = stronger binding; sequences stand for … in GC…GCGATTGACAGCGTAGAATGAAGG).
Method in brief: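 Antibodies against each partner of ligand-free nuclear receptor dimers (one per run) detected binding on custom Agilent 4×180K protein-binding microarrays after 1 h incubation. The double-stranded probes had 34-nt variable regions carrying direct-repeat seeds, single-nucleotide variants, half-site ablations and random human genomic background sequences. Binding z-scores, from regression-normalized fluorescence, use the random background probes as reference.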

| Sequence | PBM binding z-score |
| --- | --- |
| GGAACGATGGCAAAGTTGATAGCATCTGTCGACG | -1.16 |
| CCTATTAGTTGACCATAAGGGCAACCAAAGCTCG | 0.552 |
| TCATATAGGTAAATGCTAGCTGAAAGTCCGATCT | 1.15 |
| GCTAGCAGGCCATTTGGGTCACTCATTGACGGGC | -0.505 |
| GGAACGGGGGCAAAGTTGATAGCATCTGTCGACG | 11.6 |
| TTACCAAGGTGAGCTGAGGTCGTTGGTCCAACTC | -1.25 |
| CCTTGGAGGACAGAAGGTCAGAGCTGTCCGCTTT | -2.25 |
| CGATCTAGGTCAGAACAGGACAGTGAAGGATGAT | 1.33 |
| TAGCCTAGGTCATGCGCGCCAGTATAGTGTCGGC | 0.266 |
| GCTGCTAGGTCAGCTTGGTCAGCTAACGGGTACG | -1.08 |
| ACTATTAGTTTAGACGAGGGCAACCGATAGGTTG | 1.14 |
| TCTTGTAGATCAGCAGGAGGTTAAGAAAGATCGA | 0.0884 |
| GCTAGCAGGCCATTGGGGTCACTCAATGACGGGC | -0.85 |
| ACAGACAGGTGAAGAAGGTAACTCAGGCTATCAT | 0.429 |
| TCTTGTAGATCACAGGTTAAGAAAGCCGAAGCCT | 0.0684 |
| CCTAGTTGGTCAAGGTCACACACGCTATAGGTAC | 1.3 |
| TAGCCTAGGTCATTCAGGGTCCAGTATAGAAAGC | 0.0908 |
| CAAACTAGGTCAGGAGGTCAAAGTCCGCTTCCCG | 1.18 |
